High-throughput results as filed in PubChem BioAssay.
Only some compounds are listed: those with a hit (about 7.1% of all), similar ones and a draw of the others.
IL1B secr inh – inflammasome signaling inhibition, IL-1 beta readout; THP-1 LPS/ATP IL-1B secretion, AlphaLISA, 16 h; hits give low values; activity change, % at 57.5 µM; hit rate 4.7% among 360,000; in the data active means activity change below about -50%; inconclusive means mostly about -30% to -49%; further: on the % scale 0 is the no-effect control and ±100 the full control effect
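THP-1 cells pretreated 1 hr with compounds (up to 57.5 uM final), then stimulated with LPS (250 ng/mL final) plus ATP (1.25 mM final); secreted IL-1B measured by AlphaLISA after 16 hr, decreased signal indicating inhibition.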
ATXN2 expr inh – ATXN2 expression inhibition; HEK-293 ATXN2-luciferase reporter, luminescence, 24 h; Potency, µM (titrated, usually from 57 µM), inactives show at the top dose activity change, negative = inhibition, actives largely listed as inhibitors; hit rate 0.72% among 360,000; AID 1745845; further: potency means the concentration at half of the fitted maximal effect; on the % scale 0 is the no-effect control and ±100 the full control effect; nearly all actives have a fitted effect of over 55% in size
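ATXN2-luciferase reporter cells (luciferase flanked by upstream and downstream ATXN2 gene portions) were treated 24 h at 37 °C with compounds at up to 57 uM. SteadyGlo luminescence gave expression; GF-AFC fluorescence gave viability.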
PINK1 modulator – modulators of PINK1 expression; PINK1 immunofluorescence, high-content cytometry, 24 h; Potency, µM (titrated, usually from 76.6 µM), for inactives: at the highest dose activation (PINK1 increase), actives largely listed as activators; hit rate 0.2% among 410,000; AID 624263; active means well fitted activation curve with a large enough effect; inconclusive means small, poorly fitted or top-dose-only effect; cell line not stated here; further: potency means the concentration at half of the fitted maximal effect; % of control where 0% means no effect; nearly all actives have a fitted effect of over 65% in size
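Readout is PINK1 immunofluorescence, quantified alongside mitochondrial, cell and nuclear markers by laser-scanning microplate cytometry. Cells from a stable line were exposed to compound titrations (5 concentrations) for 24 hours, with CCCP controls.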
ATXN viability – viability counter-screen for ATXN expression inhibitors. hit rate 0.49% among 400,000. Potency, µM (series often up to 56.7 µM), actives largely listed as cytotoxic. S2 cells (HEK-293 line with an ATXN2-luciferase reporter) viability, CellTiter-Fluor protease fluorescence, 24 h; further: potency means the concentration at half of the fitted maximal effect; nearly all actives have a fitted effect of over 40% in size
MCF10A rerep – inducers of DNA re-replication in MCF 10A breast cells; MCF 10A DNA re-replication, Hoechst nuclear intensity, 48 h; Potency, µM (doses to about 46.1 µM), for inactives: at the highest dose activity, positive = re-replication, usual class: activators; hit rate 2.9% among 350,000; AID 624296; further: potency means the concentration at half of the fitted maximal effect; % of control where 0% means no effect; nearly all actives have a fitted effect of over 50% in size
SW480 rerep – induces DNA re-replication in SW480 colon adenocarcinoma cells; SW480 DNA re-replication, Hoechst DNA content imaging, 48 h; Potency, µM (top dose mostly 46.1 µM), inactives show at the highest dose re-replication activation, hits mostly activators; hit rate 1.8% among 340,000; AID 624297; further: potency means the concentration at half of the fitted maximal effect; % of control where 0% means no effect; nearly all actives have a fitted effect of over 55% in size
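Readout is total intensity of Hoechst-stained nuclei, excited at 405 nm and collected at 500-530 nm. Compound treatment lasted 48 hr at 37 C in 5% CO2 before staining.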
An asterisk follows results filed as active; [ ] = dose if it differs, or a comment. Unless noted, the call rests on the fitted dose curve; in most records, active means well fitted curve in the direction sought with a large enough effect; inconclusive means small, poorly fitted or top-dose-only effect, or another doubt; inactive means no such curve, though single readings can be large; an effect the other way counts as inactive or inconclusive.

`CCCSc1nsc(NC(=O)C(c2ccccc2)c2ccccc2)n1` gave IL1B secr inh -9, ATXN2 expr inh inconclusive, PINK1 modulator inconclusive, ATXN viability inactive, MCF10A rerep inconclusive and SW480 rerep inconclusive.
Screening CCn1c(C(=O)Nc2cc(C)cc(C)c2)cc2sc(Cl)cc21 returned ATXN2 expr inh 6%, PINK1 modulator -1% and ATXN viability inactive.
`Cc1sc2ncn(CC(=O)N(C)c3ccc(C(C)C)cc3)c(=O)c2c1S(=O)(=O)N1CCC(C)CC1` gave ATXN2 expr inh 4%, PINK1 modulator 5% and ATXN viability inactive.
`Cn1c(=O)c(C(=O)COC(=O)c2cc(C3CC3)nc3ccccc23)c(N)n(Cc2ccccc2)c1=O` gave IL1B secr inh -8, ATXN2 expr inh -16%, PINK1 modulator 2%, ATXN viability inactive, MCF10A rerep inconclusive and SW480 rerep 8%.
Screening COc1cc2nc(SCC(=O)NCc3ccco3)n(Cc3ccc(Cl)cc3)c(=O)c2cc1OC returned IL1B secr inh 39, ATXN2 expr inh -38%, PINK1 modulator inconclusive, ATXN viability inconclusive, MCF10A rerep 15µM* and SW480 rerep 18µM*.
`CCOC(=O)C1CCN(C(=O)/C=C/c2ccccc2)CC1` gave IL1B secr inh 13, PINK1 modulator 0%, ATXN viability inactive, MCF10A rerep 1% and SW480 rerep -14%.
For COc1ccccc1NC(=O)CCNS(=O)(=O)c1ccc2c(c1)CCCC(=O)N2 the results were ATXN2 expr inh -4%, PINK1 modulator -1% and ATXN viability inactive.
O=C(N/N=C/c1ccc([N+](=O)[O-])o1)c1cc(-c2ccc(-c3ccccc3)cc2)nc2ccccc12 was read as IL1B secr inh -8, ATXN2 expr inh inconclusive, PINK1 modulator 18%, ATXN viability inconclusive, MCF10A rerep 0.92µM* and SW480 rerep 1.3µM*.
COc1ccc(Nc2nc(NCc3ccco3)nc(N3CCOCC3)n2)cc1 was read as IL1B secr inh -57*, ATXN2 expr inh -18%, PINK1 modulator 2%, ATXN viability inactive, MCF10A rerep 7% and SW480 rerep 105%.
`Cn1c(=O)c(=O)n(C)c2cc(N3CCOCC3)c(NS(=O)(=O)c3ccc(Br)cc3)cc21` gave IL1B secr inh -69*, ATXN2 expr inh -22%, PINK1 modulator 1%, ATXN viability inactive, MCF10A rerep -1% and SW480 rerep 0%.
For COc1cc(C(=O)c2ccc3c(c2)OCO3)cc(OC)c1OC the results were IL1B secr inh 23, ATXN2 expr inh -11%, PINK1 modulator 10%, ATXN viability inconclusive, MCF10A rerep inconclusive and SW480 rerep 2.1µM*.
Screening Cc1ccc(C)c(S(=O)(=O)/N=C2\C=C(NS(=O)(=O)c3ccccc3)C(=O)c3ccccc32)c1 returned IL1B secr inh 42, ATXN2 expr inh -8%, PINK1 modulator 4%, ATXN viability inactive, MCF10A rerep inconclusive and SW480 rerep inconclusive.
Cc1nc2cc(NC(=O)c3ccc(S(=O)(=O)N(C)c4ccccc4)cc3)ccc2o1 was read as IL1B secr inh -56*, ATXN2 expr inh inconclusive, PINK1 modulator 5%, ATXN viability inconclusive, MCF10A rerep 15% and SW480 rerep -10%.
Screening CCN(CC)S(=O)(=O)c1cc(C(=O)Nc2cc(Cl)ccc2N2CCN(C)CC2)ccc1Cl returned IL1B secr inh 0, MCF10A rerep -1% and SW480 rerep -4%.
Cc1ccc(NC(=O)c2nc[nH]c2C(=O)NCCCCCNC(=O)OC(C)(C)C)cc1 was read as IL1B secr inh -62*, ATXN2 expr inh inconclusive, PINK1 modulator 6%, MCF10A rerep inconclusive and SW480 rerep -3%.
For O=C(CSc1nnnn1-c1ccccc1)N1CCCc2ccccc21 the results were IL1B secr inh -55*, ATXN2 expr inh -2%, PINK1 modulator -1%, ATXN viability inactive, MCF10A rerep 14% and SW480 rerep 0%.
CCc1ccc2nc(N(CCN(C)C)C(=O)c3ccc4ncsc4c3)sc2c1 was read as IL1B secr inh -76*, ATXN2 expr inh 32%, PINK1 modulator 1%, ATXN viability inconclusive, MCF10A rerep inconclusive and SW480 rerep -2%.
COC(=O)c1ccc(COC(=O)c2ccc(C)c(S(=O)(=O)N3CCCCC3)c2)cc1 was read as IL1B secr inh 33, ATXN2 expr inh 24%, PINK1 modulator -3%, ATXN viability inactive, MCF10A rerep 6% and SW480 rerep -42%.
Cc1ccc(Cl)cc1N1CCN(C(=O)Cn2ccc3ccccc3c2=O)CC1 was read as IL1B secr inh -66*, ATXN2 expr inh -21%, PINK1 modulator 2%, ATXN viability inactive, MCF10A rerep inconclusive and SW480 rerep -3%.
`COc1cccc(-c2n[nH]c3c2C(c2ccccn2)N(C)C3=O)c1` (configuration not stated) gave PINK1 modulator 1%.
For COc1ccc(C(=O)c2sc(Nc3cc(Cl)ccc3C)nc2N)cc1OC the results were ATXN2 expr inh inconclusive, PINK1 modulator 0% and ATXN viability inactive.
N#Cc1c(C(F)(F)F)cc(-c2ccc(Cl)c(Cl)c2)nc1SCCN1CCOCC1 was read as IL1B secr inh 25, ATXN2 expr inh inconclusive, PINK1 modulator 6%[38.3 µM], ATXN viability inactive, MCF10A rerep 4.1µM* and SW480 rerep 16%.
For Cc1cc(N2CCCC2)nc(SCC(=O)c2ccccc2)n1 the results were IL1B secr inh -17, ATXN2 expr inh 30%, PINK1 modulator 1%, ATXN viability inconclusive, MCF10A rerep inconclusive and SW480 rerep -4%.
Cn1c(O)c(N=NC(N)=S)c2ccccc21 was read as MCF10A rerep 14% and SW480 rerep -5%.
Screening COc1ccc2[nH]c(CN3CCC(CO)(CCOc4ccccc4)CC3)c(C)c2c1 returned IL1B secr inh -202*, ATXN2 expr inh 52%, PINK1 modulator -2%, ATXN viability inactive, MCF10A rerep 21µM* and SW480 rerep -42%.
For COc1ccc(CC(N)c2csc(NC(=O)Nc3cc(OC)ccc3OC)n2)cc1 (configuration not stated) the results were IL1B secr inh 0, ATXN2 expr inh inconclusive, PINK1 modulator -2% and ATXN viability inconclusive.
CCOC(=O)c1c(NC(=O)C2=C(C)NC(=S)NC2c2ccc(C)cc2)sc(C)c1C (configuration not stated) was read as IL1B secr inh -76*, ATXN2 expr inh -6%, PINK1 modulator 13%, MCF10A rerep inconclusive and SW480 rerep 2%.
